Compounds without any hit were thinned out: in the full panel of roughly 83,000, 20% have a hit.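 Method: cells in 96-well plates; compound added at one concentration; 48 h incubation; percent growth measured; values under 10 scored active.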 Unmarked numbers belong to inactive results. Activity calls are given as the source filed them.
What was measured:
Experiment in all cases: NCI-60 one-dose screen, 48 h (100 = growth as untreated, 0 = no growth, -100 = all killed)
Details in all cases: 10 µM unless noted
[1] = test system: SR leukemia
[2] = test system: RPMI-8226 leukemia
[3] = test system: OVCAR-8 ovarian
[4] = test system: OVCAR-5 ovarian
[5] = test system: OVCAR-4 ovarian
[6] = test system: SK-OV-3 ovarian
[7] = test system: IGROV1 ovarian
[8] = test system: OVCAR-3 ovarian
[9] = test system: HS 578T breast
[10] = test system: NCI/ADR-RES ovarian

SMILES | growth [1] | growth [2] | growth [3] | growth [4] | growth [5] | growth [6] | growth [7] | growth [8] | growth [9] | growth [10]
OCc1n(Cc2ccc3ccccc3c2)cc[n+]1Cc1ccc2ccccc2c1 | 15.9% | 13.5% | 60.7% | 62.3% | 23.9% | 75.9% | 21.9% | 39.9% | 66.1% | 103%
O=C1c2cc3c(cc2-c2c1c1ccc(Cl)cc1c(=O)n2CCCNCCO)OCO3 | -43.8% (active) | -30.5% (active) | -64.7% (active) | -78.8% (active) | -64.8% (active) | -8.64% (active) | -66.7% (active) | -81.1% (active) | -49.6% (active) | -51.1% (active)
COc1cnc2c(c1)C(=O)c1c-2n(CCCNC2=NCCS2)c(=O)c2cc(F)ccc12 | -8.78% (active) | -14.3% (active) | 31.3% | 53.2% | 63.1% | 11.1% | 38% | 32.6% | 65.5% | 34.6%
COc1cccc(/C=N/Nc2nc3ccccc3s2)c1OC | 45.9% | 74.8% | 76.5% | 97.7% | 92.2% | 78.5% | 81.9% | 98.3% | 97.9% | 91.7%
O=C(c1ccccc1)c1ccc(Oc2ccc([N+](=O)[O-])cc2[N+](=O)[O-])cc1 | 14.6% | 35.2% | 41.5% | 59.9% | 28.5% | 99.9% | 1.87% (active) | 48.7% | 90.7% | 4.04% (active)
Oc1c(Cl)cc(Oc2cc(Cl)c(O)c(CN3CCOCC3)c2)cc1CN1CCOCC1 | 80.2% | 91% | 94.8% | 98% | 88.2% | 101% | 92.5% | 94.5% | 93.5% | 84.8%
C=C1CC[C@@H]2[C@](C)(COC(C)=O)[C@H](OC(C)=O)CC[C@@]2(C)[C@@H]1CC(NCc1ccccc1)C1=CCOC1=O (stereo not given in full) | 20.9% | 3.18% (active) | 28.2% | 102% | 35.9% | 79.2% | 62.9% | 31.8% | 86.4% | 23.5%
O=C(Nc1cccc(-n2cc(-c3ccncc3)c(-c3cc(O)cc(Cl)c3)n2)c1)Nc1ccc(Cl)c(Cl)c1 | -21.4% (active) | -15.3% (active) | -14.8% (active) | -2.26% (active) | 10.7% | 13.2% | 26% | -47.4% (active) | -6.42% (active) | 12.8%
CC1CN(/N=C/c2ccc([N+](=O)[O-])o2)C(=N)O1 (stereo not given) | 107% | 97.4% | 96.6% | 106% | 101% | 118% | 98.3% | 105% | 105% | 101%
CCSc1nc(Nc2ccc(S(=O)(=O)Nc3ccon3)cc2)c(C#N)c(-c2cccc(Br)c2)n1 | 93.7% | 79.3% | 91.2% | 89.6% | 103% | 99.1% | 122% | 117% | 105% | 110%
CCN1CC2=C(Nc3nc(SC)[nH]c(=O)c3C2c2cc(OC)c(OC)c(OC)c2)/C(=C/c2cc(OC)c(OC)c(OC)c2)C1 (stereo not given) | 82.5% | 96.7% | 94% | 106% | 95.9% | 110% | 120% | 116% | 111% | 105%
C#C[C@]1(O)CCC2C3CCc4cc(O)ccc4C3CC[C@@]21C (stereo not given in full) | 8.3% (active) | 28.4% | 47.5% | 78.1% | 66.8% | 43% | 55.2% | 16.1% | 4.63% (active) | 13.5%
O=C1C(=O)/C(=C/c2ccccc2)CCCCCC/C1=C/c1ccccc1 | -13.5% (active) | -33.5% (active) | 29.9% | 114% | 60.9% | 98.2% | 5% (active) | 21% | 81.4% | 80.1%

Source: PubChem BioAssay (NCI)
